This is part of a sample that, as a whole, favours compounds with a hit. Of some 83,000 tested, about 20% had one in any assay.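 Growth was measured after 48 h exposure to one concentration of compound in 96-well plates. Values under 10 count as active.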 A number with no mark means an inactive call. Activity calls are given as the source filed them.

For this experiment, the system named is MDA-MB-468 breast. The experiment is described as follows: NCI-60 one-dose screen, 48 h (100 = growth as untreated, 0 = no growth, -100 = all killed). The following applies: 10 µM unless noted.
Take `Nc1ccn(C2OC(F)(CO)C(O)C2F)c(=O)n1` (stereo not given): the growth is 76.2%.

Regarding `CCSc1cnnc2ccccc12`, the growth is 105%. Regarding `CNc1ccc(CSc2ccc(Cl)cc2)cc1`, the growth was 78.5%. Turning to `Cc1ccc(/C=C(/C#N)n2nnc3ncccc32)cc1`, the growth is 24.4%. The value for `CC(C)Cc1cc(CNC(=O)C2[C@H]3CN(C(=O)c4ccccc4)C[C@@H]23)nn1-c1ccccc1` (stereo not given in full) was 88.9%; that for `C=C(C)[C@@H]1C[C@@H]2Cc3ccc(Cl)c(C)c3N1O2` was 96.3%; that for `CC(C)N(Cc1ccc(CN(C(=O)CCl)C(C)C)cc1)C(=O)CCl` was 15.4%. The value for `CCCCC/C=C\C/C=C/CCCCCCCCNC(=O)Nc1ccc([N+](=O)[O-])cc1` was 84.5%.

For `C=CCOC(=O)C(=O)OCC=C`, the growth was 104%.

As for `Nc1nc(N)c(NC(=O)CNc2ccc(C(=O)O)cc2)c(N)n1`, the growth is 98.6%. Regarding `Nc1ccc2c(c1)Cc1cc(N)c(Cl)cc1-2`, the growth was 80.4%. Take `Cc1ccc(NC(=O)/C=C/c2ccc(OCCCOc3ccc4c(C)cc(=O)oc4c3)cc2)cc1`: the growth was 77.5%. The result for `CC(C)(C)n1cc(-c2ccnc(NCCCNS(=O)(=O)c3ccc(C(F)(F)F)cc3)c2)c(-c2cccc(F)c2)n1` reads 98.6%. Turning to `COc1cc([C@@H]2c3cc4c(cc3C(O[C@@H]3O[C@@H]5CO[C@@H](c6cccs6)OC5[C@H](O)[C@H]3O)C3COC(=O)[C@@H]32)OCO4)cc(OC)c1O` (stereo not given in full), the growth is -58.9% (active).

For the compound `COc1ccc2cc(-c3nc4ccccc4s3)c(Cl)nc2c1OC`, the growth is 103%.

As for `CN(C)c1ccc(/C=N/N=C(\C#N)[S][Sn]([Cl])([c]2ccccc2)[c]2ccccc2)cc1`, the growth was -76.8% (active).

On to `C=C(C)[C@@H]1CC[C@]2(C(N)=O)CC[C@]3(C)[C@H](CC[C@@H]4[C@@]5(C)CCCNC(C)(C)[C@@H]5CC[C@]43C)[C@@H]12`, for which the growth is 78.3%. `N#CCNC(=O)c1ccc(-c2ccnc(Nc3ccc(N4CCOCC4)cc3)n2)cc1`: the growth is 9.99% (active). The value for `CCN(CC)CCOc1nc2cc(OC)c(OC)cc2c2c1-c1ccc(OC)cc1C2=O` was 84%.

In the case of `Fc1ccc(-c2nc(-c3nc4ncccc4[nH]3)cc3c2[nH]c2ccccc23)cc1F`, the growth is 49.5%. On to `CCCC/C=N/NC(=S)NCc1ccccc1`, for which the growth was 93%. Turning to `Cc1ccc2c(c1)sc(-c1ccc(N(C)C)cc1)[n+]2C`, the growth was -11.3% (active).

On to `O=CN1N=C(c2ccc(Nc3ccnc4cc(Cl)ccc34)cc2)CC1c1ccccc1` (stereo not given), for which the growth was 3.07% (active). For the compound `O=C1OC(Oc2ccccc2)(c2ccccc2)c2ccccc21` (stereo not given), the growth is 112%. Turning to `CCOC(=O)c1c(NC(=S)Nc2ccc([N+](=O)[O-])cc2)sc2c1CCCCC2`, the growth is 71.2%.

As for `O=C(Cn1c2ccccc2c2ccncc21)N/N=C/c1cc(O)c(O)c(O)c1`, the growth is 111%. For the compound `COc1ccc(/C=C(\C#N)n2nnc3ccccc32)cc1`, the growth is 4.67% (active). Take `COc1ccc(-c2nn(-c3cccc(NC(=O)Nc4cc(C(F)(F)F)cc(C(F)(F)F)c4)c3)cc2-c2ccncc2)cc1Cl`: the growth was 17.7%. As for `COC(=O)c1cc(=O)nc(N/N=C/c2ccco2)s1`, the growth was 61.7%. `C=C1CCc2nc(SCC(=O)O)ccc2N1`: the growth is 97.3%.

Turning to `Cc1c2ccncc2c(C)c2c1c1cc(CO)ccc1n2C`, the growth is -46.1% (active). Turning to `O=S(=O)(NC1c2ccccc2C[C@H]1O)c1ccc(Cl)cc1Cl` (stereo not given in full), the growth is 85.7%.

For `CCOC(=O)c1c(C)nc2ccccc2c1/C=C/c1ccccc1`, the growth was 24.7%. For `CC1CCN(CCCCCOc2ccc3oc4ccc(Cl)cc4c(=O)c3c2)CC1`, the growth is 54.5%. Regarding `O=C(Nc1c(Cl)cc(Cl)cc1Cl)ON=C1CCCCC1`, the growth was 96.7%.

For `CCOc1cc2ncc(C#N)c(Nc3ccc(OCc4ccccn4)c(Cl)c3)c2cc1NC(=O)/C=C/CN(C)C`, the growth is -35.1% (active).

For `COc1cc(CC#N)c([N+](=O)[O-])cc1OC`, the growth was 100%. The result for `CN(C)c1ccc(/C=C/c2ccnc3ccccc23)cc1` reads -9.88% (active); that for `C=C1CCC2C3(C)COC(c4cccc(Cl)c4)OC3CCC2(C)C1/C=C/C1=CCOC1=O` (stereo not given), 43.6%; that for `CC(C)CCSc1nc(-c2ccc(F)cc2)c(C#N)c(N2CCN(C)CC2)n1`, 98.3%.

For the origin of these results see PubChem BioAssay (NCI).
